From PubChem BioAssay (EPA / NIEHS) come the findings set out here.

Active and inactive are the calls of the source. How the source made its calls: active means hit-call score of the fitted dose curve at least 0.9, where 1 is the maximum; inactive means score below 0.9.

Holding throughout (conditions): mRNA level, 48 h; actives raise or lower the signal
Read-out in experiment [1]: Cytochrome P450 4A22 (Homo sapiens) (UniProt Q5TCH4)
The experiment can be described thus: LTEA_HepaRG_CYP4A22: Life Technologies and Expression Analysis (LTEA) Assay for Cytochrome P450 4A22 (CYP4A22) using HepaRG (AID 2283495). In a few lines:
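Concentration-response (8 points, max 100 uM, 0.5% DMSO) in human HepaRG liver cells after 48 h exposure. CYP4A22 mRNA by TaqMan qRT-PCR with housekeeping-gene normalization.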

Read-out in experiment [2]: Cytochrome P450 7A1 (Homo sapiens) (UniProt P22680)
The experiment can be described thus: LTEA_HepaRG_CYP7A1: Life Technologies and Expression Analysis (LTEA) Assay for Cytochrome P450 7A1 (CYP7A1) using HepaRG (AID 2283496). In a few lines:
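Using 0.5% DMSO as vehicle and baseline, chemicals were tested in duplicate over an 8-point range from 100 uM on HepaRG cells for 48 h; qRT-PCR signals were normalised to ACTB, GAPDH and POLR2A.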

Read-out in experiment [3]: Glutathione S-Transferase (GSTA2), GSTA2 (gene 2939)
Put plainly: LTEA_HepaRG_GSTA2: Life Technologies and Expression Analysis (LTEA) Assay for Glutathione S-Transferase (GSTA2) using HepaRG (AID 2283497). Summed up:
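GSTA2 transcript levels came from Fluidigm TaqMan qRT-PCR normalized to three housekeeping genes, fitted in both directions against DMSO. HepaRG cultures received chemicals for 48 h in serum-free induction medium (0.5% DMSO), 8 half-log concentrations up to 100 uM, duplicate.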

Read-out in experiment [4]: Glutamate-cysteine ligase catalytic (GCLC), GCLC (gene 2729)
Put plainly: LTEA_HepaRG_GCLC: Life Technologies and Expression Analysis (LTEA) Assay for Glutamate-cysteine ligase catalytic (GCLC) using HepaRG (AID 2283498). In a few lines: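 Expression by TaqMan qRT-PCR, normalized to three housekeeping genes (ACTB, GAPDH, POLR2A), with up- or down-regulation fitted against DMSO. HepaRG cells dosed in duplicate for 48 h with 8 half-log concentrations up to 100 uM, vehicle 0.5% DMSO.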

Read-out in experiment [5]: growth arrest and DNA damage 45 (GADD45G), GADD45G (gene 10912)
Put plainly: LTEA_HepaRG_GADD45G: Life Technologies and Expression Analysis (LTEA) Assay for growth arrest and DNA damage 45 (GADD45G) using HepaRG (AID 2283499). Summed up:
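Concentration-response in HepaRG: 48 h dosing, 0.5% DMSO, highest level 100 uM. GADD45G expression by qRT-PCR, normalised to endogenous controls; bidirectional fit to DMSO.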

Read-out in experiment [6]: Glutamate-cysteine ligase regulatory (GCLM), GCLM (gene 2730)
Put plainly: LTEA_HepaRG_GCLM: Life Technologies and Expression Analysis (LTEA) Assay for Glutamate-cysteine ligase regulatory (GCLM) using HepaRG (AID 2283500). Summed up:
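In this multiplexed HepaRG gene-expression assay, GCLM mRNA change after 48 h treatment (8 concentrations, max 100 uM) was scored against DMSO by bidirectional curve fitting.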

Read-out in experiment [7]: Glutathione S-transferase M3 (GSTM3), GSTM3 (gene 2947)
Put plainly: LTEA_HepaRG_GSTM3: Life Technologies and Expression Analysis (LTEA) Assay for Glutathione S-transferase M3 (GSTM3) using HepaRG (AID 2283501). In a few lines: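 Expression of GSTM3 is determined by qRT-PCR in human liver HepaRG cells treated 48 h with an 8-point half-log range from 100 uM in 0.5% DMSO.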

Read-out in experiment [8]: Heat shock 70 kDa protein 1 (HSPA1A), gene 3303
Put plainly: LTEA_HepaRG_HSPA1A: Life Technologies and Expression Analysis (LTEA) Assay for Heat shock 70 kDa protein 1 (HSPA1A) using HepaRG (AID 2283502). Summed up: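 An oxidative-stress marker readout: HepaRG cells treated 48 h in duplicate with an eight-point series (highest 100 uM) had HSPA1A mRNA quantified by TaqMan qRT-PCR. Activity was fitted in both directions using 0.5% DMSO as baseline.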

Read-out in experiment [9]: Hypoxia-inducible factor 1-alpha (Homo sapiens) (UniProt Q16665)
Put plainly: LTEA_HepaRG_HIF1A: Life Technologies and Expression Analysis (LTEA) Assay for Hypoxia-inducible factor 1 (HIF1A) Trancription factor using HepaRG (AID 2283503).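 Further: HIF1A transcript by TaqMan qRT-PCR normalized to ACTB GAPDH and POLR2A.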 In a few lines: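 Gain- or loss-of-signal HIF1A mRNA changes are fitted against a DMSO baseline. HepaRG cultures receive eight concentrations, highest 100 uM, for 48 h in serum-free induction medium with 0.5% DMSO.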

Read-out in experiment [10]: 3-Hydroxy-3-Methylglutaryl-CoA Synthase 2 (HMGCS2), HMGCS2 (gene 3158)
The experiment can be described thus: LTEA_HepaRG_HMGCS2: Life Technologies and Expression Analysis (LTEA) Assay for 3-Hydroxy-3-Methylglutaryl-CoA Synthase 2 (HMGCS2) using HepaRG (AID 2283504). In a few lines: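 This steatosis marker was read as HMGCS2 mRNA change in HepaRG cells treated 48 h with up to 100 uM chemical. Normalisation used housekeeping genes; activity in either direction was fitted relative to 0.5% DMSO vehicle.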

Read-out in another experiment: HGF (gene 3082)
The experiment can be described thus: LTEA_HepaRG_HGF: Life Technologies and Expression Analysis (LTEA) Assay for Hepatocyte Growth Facto (HGF) using HepaRG (AID 2283505). In a few lines: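 Using HepaRG monolayers kept in 0.5% DMSO, chemicals were tested in duplicate over eight half-log concentrations from 100 uM for 48 h. Endpoint: HGF mRNA change relative to DMSO, normalized to ACTB/GAPDH/POLR2A.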

Read-out in experiment [11]: Insulin Like Growth Factor 1 (IGF1), IGF1 (gene 3479)
The experiment can be described thus: LTEA_HepaRG_IGF1: Life Technologies and Expression Analysis (LTEA) Assay for Insulin Like Growth Factor 1 (IGF1) using HepaRG (AID 2283506). Summed up:
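Endpoint: IGF1 mRNA change by qRT-PCR, housekeeping-normalized, fitted bidirectionally relative to 0.5% DMSO vehicle. Human HepaRG cells were treated 48 h in serum-free induction medium, eight half-log concentrations topping at 100 uM.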

Read-out in experiment [12]: Intercellular Adhesion Molecule 1 (ICAM1), ICAM1 (gene 3383)
Put plainly: LTEA_HepaRG_ICAM1: Life Technologies and Expression Analysis (LTEA) Assay for Intercellular Adhesion Molecule 1 (ICAM1) using HepaRG (AID 2283507). Summed up:
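Using the human liver line HepaRG, compounds are tested in duplicate over 48 h at concentrations up to 100 uM. Expression is determined by TaqMan qRT-PCR, normalized to endogenous controls, and analysed relative to 0.5% DMSO vehicle.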

Read-out in experiment [13]: Insulin-like growth factor-binding protein 1 (IGFBP1), IGFBP1 (gene 3484)
The experiment can be described thus: LTEA_HepaRG_IGFBP1: Life Technologies and Expression Analysis (LTEA) Assay for Insulin-like growth factor-binding protein 1 (IGFBP1) using HepaRG (AID 2283508). In a few lines: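 HepaRG, 48 h, 8 conc. (max 100 uM, half-log), duplicates, 0.5% DMSO. Readout: TaqMan qRT-PCR, ACTB/GAPDH/POLR2A normalisation. Fit: bidirectional vs DMSO.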

Read-out in experiment [14]: Interleukin 6 (IL6), IL6 (gene 3569)
Put plainly: LTEA_HepaRG_IL6: Life Technologies and Expression Analysis (LTEA) Assay for Interleukin 6 (IL6) using HepaRG (AID 2283509). Summed up:
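Transcript levels, normalized to three housekeeping genes, were quantified by qRT-PCR after 48 h chemical treatment of HepaRG cells. Eight-point half-log series from 100 uM in 0.5% DMSO, duplicates. Fitted both directions against DMSO baseline.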

Read-out in experiment [15]: Interleukin 6 Receptor (IL6R), IL6R (gene 3570)
Put plainly: LTEA_HepaRG_IL6R: Life Technologies and Expression Analysis (LTEA) Assay for Interleukin 6 Receptor (IL6R) using HepaRG (AID 2283510). Summed up: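 In this HepaRG screen, test chemicals act on cells for 48 h at up to 100 uM (eight half-log points, duplicate wells). IL6R expression is quantified by qRT-PCR after normalization to ACTB, GAPDH and POLR2A, with DMSO as baseline.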

Read-out in experiment [16]: Potassium channel subfamily K member 1 (KCNK1), KCNK1 (gene 3775)
The experiment can be described thus: LTEA_HepaRG_KCNK1: Life Technologies and Expression Analysis (LTEA) Assay for Potassium channel subfamily K member 1 (KCNK1) using HepaRG (AID 2283511). In a few lines:
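KCNK1 transcript measured by TaqMan qRT-PCR against three housekeeping genes, after HepaRG cells were treated 48 h with eight half-log concentrations (top 100 uM, 0.5% DMSO). Curves fitted bidirectionally relative to vehicle.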

Read-out in experiment [17]: Keratin 19 (KRT19), KRT19 (gene 3880)
Put plainly: LTEA_HepaRG_KRT19: Life Technologies and Expression Analysis (LTEA) Assay for Keratin 19 (KRT19) using HepaRG (AID 2283512). Summed up: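 Readout is qRT-PCR of KRT19 mRNA, normalized to ACTB, GAPDH and POLR2A, from HepaRG cells treated 48 h with eight-point half-log dilutions topping at 100 uM. Activity in either direction is scored relative to 0.5% DMSO vehicle.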

Read-out in experiment [18]: JUN Transcription Factor, JUN (gene 3725)
Put plainly: LTEA_HepaRG_JUN: Life Technologies and Expression Analysis (LTEA) Assay for JUN Transcription Factor using HepaRG (AID 2283513). In a few lines:
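Gene-expression endpoint: JUN mRNA (qRT-PCR, normalized to three reference genes) in HepaRG cultures treated 48 h with chemicals, duplicate wells, 100 uM maximum with half-log dilutions; bidirectional fitting relative to 0.5% DMSO.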

Read-out in experiment [19]: Lipase C (LIPC), LIPC (gene 3990)
Put plainly: LTEA_HepaRG_LIPC: Life Technologies and Expression Analysis (LTEA) Assay for Lipase C (LIPC) using HepaRG (AID 2283514). In a few lines:
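LIPC expression was quantified by qRT-PCR against three housekeeping genes (ACTB, GAPDH, POLR2A). Differentiated human HepaRG cells received eight half-log doses (top 100 uM, 0.5% DMSO) in duplicate for 48 h; fitting bidirectional relative to DMSO.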

Hypoxia-inducible factor 1-alpha (Homo sapiens), sequence (Q16665 whole entry, looked up): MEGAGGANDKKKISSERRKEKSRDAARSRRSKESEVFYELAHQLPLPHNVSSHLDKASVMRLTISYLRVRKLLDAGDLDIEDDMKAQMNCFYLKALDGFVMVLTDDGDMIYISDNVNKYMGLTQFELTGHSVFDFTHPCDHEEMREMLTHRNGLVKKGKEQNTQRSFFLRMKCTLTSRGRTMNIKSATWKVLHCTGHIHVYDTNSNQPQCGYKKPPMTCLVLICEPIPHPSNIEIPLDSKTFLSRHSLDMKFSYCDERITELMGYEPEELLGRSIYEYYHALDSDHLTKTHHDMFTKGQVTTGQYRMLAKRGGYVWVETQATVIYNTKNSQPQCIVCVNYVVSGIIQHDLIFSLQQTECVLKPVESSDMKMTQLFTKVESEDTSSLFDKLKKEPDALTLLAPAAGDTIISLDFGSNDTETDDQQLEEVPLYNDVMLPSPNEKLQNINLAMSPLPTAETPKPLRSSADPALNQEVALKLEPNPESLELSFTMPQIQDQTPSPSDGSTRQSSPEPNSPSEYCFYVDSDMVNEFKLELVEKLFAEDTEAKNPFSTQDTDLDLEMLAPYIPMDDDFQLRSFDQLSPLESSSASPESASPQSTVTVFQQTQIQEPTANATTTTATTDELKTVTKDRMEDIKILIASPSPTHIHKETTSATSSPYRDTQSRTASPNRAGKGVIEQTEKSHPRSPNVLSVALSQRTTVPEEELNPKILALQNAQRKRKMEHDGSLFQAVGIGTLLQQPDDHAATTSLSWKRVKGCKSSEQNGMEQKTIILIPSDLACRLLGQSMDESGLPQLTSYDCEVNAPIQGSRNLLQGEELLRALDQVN

Broadly, the AC50 is the concentration at which the activity in the assay is half-maximal. In the case of `O=C(O)Cn1c(=O)n(Cc2ccc(Br)cc2F)c(=O)c2ccc(Cl)cc21`, the compound was called inactive in [1], in [2], in [3], in experiment [4], in experiment [5] and in experiment [6]. The compound was called inactive (in experiment [7]; in [8]; in [9]; in experiment [10]; in the experiment with HGF (gene 3082); in [11]). Besides, the result in experiment [12], in experiment [13], in experiment [14], in experiment [15], in experiment [16] and in experiment [18] was inactive. In addition, the compound was called inactive in experiment [19]. Also, the AC50 in experiment [17] is 50 µM (active).

Take `O=C(O)c1ccccc1-n1cc(C(=O)O)c(=O)c2cc(Nc3c(F)cc(F)cc3Cl)c(Cl)cc21`: the outcome in experiment [1], in experiment [2], in experiment [3], in [4], in experiment [5] and in experiment [6] was inactive. For the same compound, the result (in experiment [7]; in [8]; in experiment [9]; in [10]; in the experiment with HGF (gene 3082); in experiment [11]) was inactive. Besides, the result in experiment [12], in [13], in experiment [15], in [16], in experiment [17] and in [18] was inactive. Also, the compound was called inactive in [19].

With `CC(C)(O)c1ccc(CNC(=O)c2cccnc2Oc2ccc3nonc3c2)cc1`, the call in experiment [1], in experiment [2], in experiment [3], in [4], in [5] and in experiment [6] was inactive. Also, the outcome in experiment [8], in experiment [9], in experiment [10], in experiment [12], in [13] and in experiment [15] was inactive. Further, the compound was called inactive in experiment [17], in [18] and in experiment [19]. In addition, the AC50 in [11] was 22.7 µM (active).
